From PubChem BioAssay AID1159580 (chemical genetic matrix, 2015)
“And” between values parts separate entries of the source, which are not always exact repeats. Equal entries are not always repeated. About 2,000 (36%) of roughly 5,500 compounds were called active. Another 18% or so got no clear call; they are omitted. Cut-off read from the data, not from the text of the source: active = normalized growth mostly below about 0.91 (no sharp cut-off); inconclusive = no clear call, values can overlap the other calls; inactive = mostly above about 0.92. Some of the results follow.

Experiment: chemical genetic growth profiling, strain panel (AID 1159580);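 note: tested at 20 µM; growth read once vehicle control cultures reached saturation at 30 °C; 1 = growth at the plate median or of vehicle wells; lower values mean less growth of the strain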
Details: S. cerevisiae deletion strains, growth OD

Measured: normalized growth

CCC[C@@H]1C[C@@H](C(=O)N[C@H]([C@H]2O[C@H](SC)[C@H](O)[C@@H](O)[C@H]2O)[C@H](C)O)N(C)C1
inactive: locus YAL021C, strain ccr4, active compounds read low 0.981 | locus YAL026C, strain drs2, active compounds read low 0.99 | locus YAL030W, strain snc1, active compounds read low 0.984 | locus YBL061C, strain skt5, active compounds read low 0.981 | locus YBR009C, strain hhf1, active compounds read low 1.01 | locus YBR021W, strain FUR4, active compounds read low 1.01 | locus YBR023C, strain chs3, active compounds read low 0.977 | locus YBR171W, strain sec66, active compounds read low 0.962 | locus YBR229C, strain ROT2, active compounds read low 0.991 | locus YBR231C, strain swc5, active compounds read low 0.981 | locus YBR279W, strain paf1, active compounds read low 0.985 | locus YCL011C, strain gbp2, active compounds read low 0.997 | locus YCL016C, strain dcc1, active compounds read low 1.03 | locus YCL029C, strain bik1, active compounds read low 0.996 | locus YCL061C, strain MRC1, active compounds read low 0.969 | locus YCL069W, strain vba3, active compounds read low 0.971 | locus YCR088W, strain abp1, active compounds read low 0.973 | locus YDL005C, strain med2, active compounds read low 0.979 | locus YDL035C, strain GPR1, active compounds read low 1.02 | locus YDL040C, strain nat1, active compounds read low 0.975 | locus YDL074C, strain BRE1, active compounds read low 1.03 | locus YDL101C, strain DUN1, active compounds read low 0.983 | locus YDL134C, strain PPH21, active compounds read low 1 | locus YDL185W, strain tfp1, active compounds read low 0.979 | locus YDL192W, strain arf1, active compounds read low 0.98 | locus YDR001C, strain nth1, active compounds read low 0.958 | locus YDR069C, strain doa4, active compounds read low 0.965 | locus YDR101C, strain arx1, active compounds read low 1.01 | locus YDR137W, strain rgp1, active compounds read low 0.983 | locus YDR150W, strain NUM1, active compounds read low 1 | locus YDR159W, strain sac3, active compounds read low 1.01 | locus YDR162C, strain NBP2, active compounds read low 1.01 | locus YDR195W, strain ref2 0.922 | locus YDR297W, strain sur2, active compounds read low 0.975 | locus YDR318W, strain mcm21, active compounds read low 0.989 | locus YDR334W, strain swr1, active compounds read low 0.929 | locus YDR335W, strain msn5, active compounds read low 0.974 | locus YDR388W, active compounds read low 0.992 | locus YDR392W, strain spt3, active compounds read low 1.04 | locus YDR502C, strain sam2, active compounds read low 0.991 | locus YEL003W, strain gim4, active compounds read low 0.952 | locus YEL037C, strain rad23, active compounds read low 0.983 | locus YEL061C, strain CIN8 (second series), active compounds read low 0.962 | locus YEL061C, strain CIN8, active compounds read low 1.01 | locus YER015W, strain faa2, active compounds read low 1.01 | locus YER016W, strain bim1, active compounds read low 0.987 | locus YER110C, active compounds read low 0.983 | locus YER111C, strain swi4, active compounds read low 0.98 | locus YER155C, strain BEM2 (second series), active compounds read low 0.986 | locus YER155C, strain BEM2, active compounds read low 0.975 | locus YER167W, strain BCK2, active compounds read low 1.02 | locus YFR010W, strain ubp6, active compounds read low 0.974 | locus YGL078C, strain dbp3, active compounds read low 0.981 | locus YGL086W, strain mad1, active compounds read low 1 | locus YGL167C, strain pmr1, active compounds read low 0.959 | locus YGL173C, strain kem1, active compounds read low 0.973 | locus YGL227W, strain vid30, active compounds read low 0.978 | locus YGL240W, strain doc1, active compounds read low 0.958 | locus YGL248W, strain PDE1, active compounds read low 0.986 | locus YGL253W, strain hxk2, active compounds read low 0.992 | locus YGR078C, strain PAC10, active compounds read low 0.993 | locus YGR135W, strain pre9, active compounds read low 0.955 | locus YGR252W, strain gcn5, active compounds read low 0.943 | locus YHR013C, strain ard1, active compounds read low 0.993 | locus YHR027C, strain rpn1, active compounds read low 0.981 | locus YHR030C, strain SLT2, active compounds read low 1.01 | locus YHR079C, strain IRE1 (second series), active compounds read low 0.998 | locus YHR079C, strain IRE1, active compounds read low 1.03 | locus YHR094C, strain hxt1, active compounds read low 0.998 | locus YHR129C, strain ARP1, active compounds read low 0.981 | locus YHR142W, strain chs7, active compounds read low 0.995 | locus YHR200W, strain rpn10, active compounds read low 0.993 | locus YIL066C, strain RNR3, active compounds read low 0.991 | locus YIL073C, strain SPO22, active compounds read low 1 | locus YIL125W, strain kgd1, active compounds read low 0.985 | locus YIR030C, strain dcg1, active compounds read low 0.99 | locus YJL092W, strain hpr5, active compounds read low 0.977 | locus YJL095W, strain BCK1 (second series), active compounds read low 0.978 | locus YJL095W, strain BCK1, active compounds read low 0.98 and 1.02 | locus YJL115W, strain asf1, active compounds read low 0.977 | locus YJL129C, strain trk1, active compounds read low 0.984 | locus YJL134W, strain LCB3, active compounds read low 0.998 | locus YJL154C, strain vps35, active compounds read low 0.969 | locus YJL164C, strain tpk1, active compounds read low 1.01 | locus YJL166W, strain qcr8, active compounds read low 0.934 | locus YJL168C, strain set2, active compounds read low 0.992 | locus YJL187C, strain SWE1 (second series), active compounds read low 0.984 | locus YJR043C, strain POL32, active compounds read low 1.01
